In all, about 1,100 compounds were measured (“Wnt reporter firefly/Renilla luciferase ratio relative to plate median”: median about 1.1, highest 2% from about 1.6 on). This is one part of a sample in which the highest values are shown more often than they occur.
Test system: HEK293T (UBE3A T485A transfected, BAR Wnt reporter)
Assay: Wnt reporter firefly/Renilla luciferase ratio relative to plate median (fold (linear ratio)); higher = more Wnt/beta-catenin reporter activation
Conditions: 24 h
Procedure, shortened: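 HEK293T cells were seeded at 4500 cells/well in white 384-well plates and grown in DMEM with 10% FBS at 37°C and 5% CO2. The cells were transfected using Fugene 6 with a BAR firefly luciferase Wnt reporter, TK-Renilla and an expression plasmid, and four hours later robots added the chemicals at 0.01–100 uM for 24 h before a Dual-Glo luciferase readout. Wnt activity was taken as the firefly/Renilla ratio and cell health as raw Renilla, each median-centred per plate. Values are averages of four biological replicates.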

SMILES | Wnt reporter firefly/Renilla luciferase ratio (concentration: 0.1 uM) | Wnt reporter firefly/Renilla luciferase ratio (concentration: 1 uM) | Wnt reporter firefly/Renilla luciferase ratio (concentration: 10 uM) | Wnt reporter firefly/Renilla luciferase ratio (concentration: 100 uM) | Wnt reporter firefly/Renilla luciferase ratio (concentration: 0.01 uM)
N=C(Nc1ccccc1)Nc1ccccc1 [1,3-Diphenylguanidine] | 1.06 | 1.28 | 0.977 | 1.02 | –
Nc1ccc([N+](=O)[O-])cc1 [4-Nitroaniline] | 1.19 | 0.817 | 0.602 | 0.574 | –
c1ccc(C2CO2)cc1 (stereo unspecified) [Styrene oxide] | 1.23 | 0.89 | 1.19 | 1.71 | –
Nc1ccc2ccccc2c1 [2-Naphthylamine] | 0.991 | 0.869 | 0.998 | 0.629 | –
CC(COc1ccc(Oc2ccccc2)cc1)Oc1ccccn1 (stereo unspecified) [Pyriproxyfen] | 0.977 | 1.04 | 1.03 | 0.55 | 1.12
C1=Cc2cccc3cccc1c23 [Acenaphthylene] | 1.29 | 1.26 | 1.41 | 0.898 | –
O=C(O)c1nc(Cl)ccc1Cl [Clopyralid] | 1.81 | 1.02 | 0.988 | 1.12 | 1.17
N#CC(Br)(Br)C(N)=O [2,2-Dibromo-3-nitrilopropionamide] | 1.26 | 1.24 | 1.3 | 1.23 | –
COS(C)(=O)=O [Methyl methanesulfonate] | 0.999 | 0.797 | 1.14 | 1.24 | –
O=S(=O)([O-])C(F)(F)C(F)(F)C(F)(F)C(F)(F)C(F)(F)C(F)(F)F.[K+] | 1.21 | 0.967 | 1.07 | 1.21 | –
CNC(=O)/C=C(\C)OP(=O)(OC)OC [Monocrotophos] | 1.1 | 1.22 | 1.06 | 1.12 | 0.971
COC(=O)N(C(=O)N1CO[C@@]2(C(=O)OC)Cc3cc(Cl)ccc3C2=N1)c1ccc(OC(F)(F)F)cc1 [Indoxacarb] | 0.96 | 1.2 | 0.895 | 0.242 | 0.92
C#CCOS(=O)OC1CCCCC1Oc1ccc(C(C)(C)C)cc1 (stereo unspecified) [Propargite] | 1.16 | 1.02 | 0.934 | 0.259 | 1.24
CCOc1nc(F)cc2nc(S(=O)(=O)Nc3c(Cl)cccc3Cl)nn12 [Diclosulam] | 1.38 | 0.954 | 1.05 | 0.892 | 1.4
Oc1ccc(Cl)cc1Cc1ccccc1 [Clorophene] | 1.05 | 1.07 | 0.943 | – | 0.901
OC(c1ccc(Cl)cc1)(c1ccc(Cl)cc1)C(Cl)(Cl)Cl [Dicofol] | 1.37 | 1.17 | 1.3 | 1.06 | 1.23
CCOP(=S)(Oc1ccc([N+](=O)[O-])cc1)c1ccccc1 (stereo unspecified) | 1.05 | 1.07 | 0.965 | 0.846 | –
CC(C)(C)OOC(=O)c1ccccc1 [tert-Butyl perbenzoate] | 1.06 | 0.994 | 1.24 | 0.688 | –
N#Cc1c[nH]cc1-c1cccc2c1OC(F)(F)O2 [Fludioxonil] | 0.842 | 0.847 | 1.04 | 0.858 | 0.759
O=[N+]([O-])c1ccc(Oc2ccc(Cl)cc2Cl)cc1 [Nitrofen] | 1.04 | 0.882 | 1.01 | 1.28 | –
CCCCN(CCCC)N=O [N-Nitrosodibutylamine] | 0.968 | 0.902 | 1.04 | 1.27 | –
CS/C(C)=N/OC(=O)N(C)SN(C)C(=O)O/N=C(\C)SC [Thiodicarb] | 1.86 | 1.6 | 1.15 | – | 1.53

SMILES | Wnt reporter firefly/Renilla luciferase ratio (concentration: 0.1 uM) | Wnt reporter firefly/Renilla luciferase ratio (concentration: 1 uM) | Wnt reporter firefly/Renilla luciferase ratio (concentration: 10 uM) | Wnt reporter firefly/Renilla luciferase ratio (concentration: 100 uM) | Wnt reporter firefly/Renilla luciferase ratio (concentration: 0.01 uM)
Clc1ccccc1Cl [1,2-Dichlorobenzene] | 0.904 | 1.01 | 0.88 | 1.62 | –
Oc1ccc(Cl)cc1Cl [2,4-Dichlorophenol] | 1.06 | 1.15 | 1.36 | 1.47 | –
CCCN(CCC)c1c([N+](=O)[O-])cc(C(C)C)cc1[N+](=O)[O-] [Isopropalin] | 1.07 | 1.04 | 1.11 | 1.31 | –
CCOC(=O)C(Cl)Cc1cc(-n2nc(C)n(C(F)F)c2=O)c(F)cc1Cl (stereo unspecified) [Carfentrazone-ethyl] | 0.973 | 0.982 | 0.945 | 1.28 | 1.07
CN(C)C(=S)[S-].[Na+] [Sodium dimethyldithiocarbamate] | 1.22 | 0.816 | 0.751 | 0.926 | –
CC(Oc1cccc(Cl)c1)C(=O)O (stereo unspecified) [Cloprop] | 1.51 | 1.12 | 1.28 | 1.45 | 1.31
O=P(OC(CCl)CCl)(OC(CCl)CCl)OC(CCl)CCl | 1.19 | 0.764 | 1.31 | 0.44 | –
CC(=O)N=C1C=CC(=O)C=C1 | 1.17 | 1 | 0.923 | 1.08 | 0.925
Nc1ccc(Cl)cc1 [4-Chloroaniline] | 1.15 | 1.08 | 0.914 | 0.367 | –
CC(C)(C)CC(C)(C)c1ccc(O)cc1 [4-(1,1,3,3-Tetramethylbutyl)phenol] | 1.03 | 0.968 | 1.15 | 0.935 | –
Oc1c(Cl)cc(Cl)cc1Cl [2,4,6-Trichlorophenol] | 0.821 | 1.09 | 1.37 | 0.524 | –
CC(C)(C)C(O)/C(=C\c1ccc(Cl)cc1Cl)n1cncn1 (stereo unspecified) [Diniconazole] | 1.05 | 0.977 | 0.744 | – | 1.09
CC(C)(C)c1ccccc1O [2-tert-Butylphenol] | 1.53 | 1.54 | 1.25 | 0.813 | –
CCc1cccc(CC)c1N(COC)C(=O)CCl [Alachlor] | 0.977 | 0.938 | 0.799 | 0.366 | 0.923
COC(=O)C(C)Oc1ccc(Oc2ccc(Cl)cc2Cl)cc1 (stereo unspecified) [Diclofop-methyl] | 1.28 | 1.98 | 1.27 | 1.29 | 1.1
c1ccc(-c2ccccc2)cc1 [Biphenyl] | 1.39 | 1.01 | 1.25 | 1.46 | –
CN(C)C(=O)Nc1cccc(C(F)(F)F)c1 [Fluometuron] | 1.43 | 1.1 | 0.996 | 1.04 | 1.3
O=C(O)C(F)(F)C(F)(F)C(F)(F)C(F)(F)C(F)(F)C(F)(F)C(F)(F)C(F)(F)F | 1.29 | 0.95 | 1.12 | 0.369 | –
Cc1ccc([N+](=O)[O-])cc1C [1,2-Dimethyl-4-nitrobenzene] | 0.844 | 1.17 | 1.19 | 1.42 | –
CCCCC(O)(Cn1cncn1)c1ccc(Cl)cc1Cl (stereo unspecified) [Hexaconazole] | 0.897 | 1 | 0.919 | 0.397 | 0.917
CCCOC/C(=N\c1ccc(Cl)cc1C(F)(F)F)n1ccnc1 [Triflumizole] | 1.65 | 1.53 | 1.91 | 1.72 | 1.29
COP(=S)(OC)SCN1C(=O)c2ccccc2C1=O [Phosmet] | 1.07 | 0.925 | 1.47 | 1.65 | –

SMILES | Wnt reporter firefly/Renilla luciferase ratio (concentration: 0.1 uM) | Wnt reporter firefly/Renilla luciferase ratio (concentration: 1 uM) | Wnt reporter firefly/Renilla luciferase ratio (concentration: 10 uM) | Wnt reporter firefly/Renilla luciferase ratio (concentration: 100 uM) | Wnt reporter firefly/Renilla luciferase ratio (concentration: 0.01 uM)
NCCO.O=C(O)c1nc(Cl)ccc1Cl [Clopyralid-olamine] | 0.94 | 1.18 | 1.56 | 2.61 | 0.868
CN(C)C(=O)Cl [Dimethylcarbamoyl chloride] | 0.982 | 1.32 | 1.35 | 1.31 | –
c1ccc(OP(Oc2ccccc2)Oc2ccccc2)cc1 [Triphenyl phosphite] | 0.971 | 1.06 | 1 | 1.26 | –
NC(=O)[O-].[NH4+] [Ammonium carbamate] | 0.817 | 0.94 | 0.934 | 1.31 | –
CC(C)Oc1cccc(NC(=O)c2ccccc2C(F)(F)F)c1 [Flutolanil] | 0.79 | 1.01 | 0.768 | 0.559 | 0.682
O=C(O)C(F)(F)C(F)(F)C(F)(F)C(F)(F)C(F)(F)F | 1.16 | 1.48 | 1.38 | 2.14 | –
CCC(CC)Nc1c([N+](=O)[O-])cc(C)c(C)c1[N+](=O)[O-] [Pendimethalin] | 0.866 | 0.946 | 0.92 | 1.08 | 0.882
NC1=NC(O)C2C3OC4(O)OC(C(O)C2(N1)C4O)C3(O)CO (stereo unspecified) [Tetrodotoxin (TTX)] | 1.12 | 1.09 | 1.06 | 1.8 | 1.05
c1ccc(NNc2ccccc2)cc1 [1,2-Diphenylhydrazine] | 1.25 | 1.04 | 1.19 | 1.27 | –
O=[N+]([O-])c1cc(C(F)(F)F)c(Cl)c([N+](=O)[O-])c1Nc1ncc(C(F)(F)F)cc1Cl [Fluazinam] | 0.969 | 1.24 | 0.338 | – | 0.902
COP(=O)(OC)O/C(C)=C/C(=O)N(C)C [Dicrotophos] | 1.12 | 1.1 | 0.957 | 1.09 | 1.29
Cc1ccc([N+](=O)[O-])cc1 [4-Nitrotoluene] | 0.766 | 0.567 | 0.741 | 0.771 | –
CCCCOC(=O)c1ccccc1C(=O)O [Monobutyl phthalate] | 1.12 | 2.24 | 1.14 | 1.75 | 1.07
O=C(Oc1ccc(Br)cc1)N1CCN2CCC1CC2 | 1.11 | 0.988 | 1.09 | 0.334 | –
CC1(C)C(C=C(Cl)Cl)C1C(=O)OC(C#N)c1cccc(Oc2ccccc2)c1 (stereo unspecified) [Cypermethrin] | 1.14 | 1.06 | 0.991 | 0.601 | 1.02
CON(C)C(=O)Nc1ccc(Cl)c(Cl)c1 [Linuron] | 0.829 | 1.11 | 1.17 | 0.524 | 1.1
CS(=O)(=O)c1ccc(C(=O)C2C(=O)CCCC2=O)c([N+](=O)[O-])c1 [Mesotrione] | 1.82 | 0.968 | 1.14 | 1.16 | 1.7
CCN(CC)C(=O)SCc1ccc(Cl)cc1 [Thiobencarb] | 1.27 | 1.52 | 1.02 | 1.54 | 0.948
Clc1ccc(C(c2ccc(Cl)cc2)C(Cl)Cl)cc1 | 0.983 | 0.999 | 0.984 | 1.16 | –
CCCCCCCc1ccc(O)cc1 [4-Heptylphenol] | 0.655 | 0.978 | 1.2 | 1.01 | –
Cc1cc(C)cc(C)c1 [1,3,5-Trimethylbenzene] | 1.01 | 1.15 | 1.05 | 1.12 | –
COC(=O)c1ccccc1C(=O)OC [Dimethyl phthalate] | 1.21 | 1.21 | 1.2 | 1.42 | 1.03

Reference: the supplement of paper PMC9254222
